A number with no mark means an inactive call. Records with an inconclusive call do not appear. Where a call stands in place of a potency, no number is given. The source made the active and inactive calls. Unless noted, calls follow the shape of the dose curve; as a rule, active = well fitted curve in the direction sought with a large enough effect in the repeat runs; inconclusive = weak or mixed curves; inactive = no such curve, though single readings can be large; an effect the other way counts as inactive or inconclusive.
What was measured:
[1] = biological target: Estrogen receptor beta (Homo sapiens) (UniProt Q92731); experiment: qHTS assay to identify small molecule agonists of the estrogen receptor beta (ER-beta) signaling pathway (AID 1259377; active = well fitted activation curve with a large enough effect in the signal ratio in the repeat runs, not every such curve was filed as active; the % refers to the signal ratio)
Summary of the method: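 In HEK293T cells bearing a UAS-beta-lactamase reporter under ER-beta control, DMSO-delivered compounds were incubated for 16 hr at 37C. Activity was detected as fluorescence 2 hours after LiveBLAzer B/G FRET substrate addition.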

[2] = biological target: Estrogen receptor beta (Homo sapiens) (UniProt Q92731); experiment: qHTS assay to identify small molecule antagonists of the estrogen receptor beta (ER-beta) signaling pathway (AID 1259378; active = well fitted inhibition curve with a large enough effect in the signal ratio in the repeat runs, not every such curve was filed as active; the % refers to the signal ratio)
Summary of the method: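 ER-beta-UAS-bla HEK293T cells in 2% charcoal-stripped FBS medium treated with compound plus 1nM final 17-beta-estradiol for 16 hr at 37C. Beta-lactamase reporter read by FRET substrate fluorescence after 2 hours at room temperature.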

[3] = qHTS assay to identify small molecule agonists of the androgen receptor (AR) signaling pathway in the presence of an antagonist - cell viability counter screen (AID 1259379); also: series mostly up to about 92 µM; nearly all actives have a fitted effect of over 25% in size
Summary of the method: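 MDA-kb2 human breast carcinoma cells (stable MMTV-luciferase, AR/GR responsive) were seeded 3,000 cells/well, pre-incubated 5 hr at 37C without CO2, then given 3.0uM nilutamide and compounds at 15 concentrations for 16 hr. Viability was read by CellTiter-Fluor fluorescence.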

[4] = qHTS assay to identify small molecule agonists of the estrogen receptor beta (ER-beta) signaling pathway - cell viability counter screen (AID 1259380); also: nearly all actives have a fitted effect of over 30% in size; also: potency is read from the fitted curve at half-maximal effect
Summary of the method: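 ER-beta-UAS-bla HEK293T cells in medium with 2% charcoal-stripped FBS were preincubated 6 hr at 37C, dosed with compound in DMSO for 16 hr, then after the bla read, CellTiter-Glo was added for 30 min at room temperature; luminescence recorded.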

[5] = qHTS assay to identify small molecule antagonists of the estrogen receptor beta (ER-beta) signaling pathway - cell viability counter screen (AID 1259382); also: series mostly up to about 92 µM; nearly all actives have a fitted effect of over 55% in size
Summary of the method: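 ER-beta-UAS-bla HEK293T cells (2,000/well, 2% charcoal-stripped FBS) were pre-incubated 6 hr at 37C, then given compound plus 1nM final 17-beta-estradiol for 16 hr. Viability was read in the same wells by CellTiter-Glo luminescence after 30 min at room temperature.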

[6] = biological target: Estrogen receptor (Homo sapiens) (UniProt P03372); experiment: qHTS assay to identify small molecule agonists of the estrogen receptor alpha (ER-alpha) signaling pathway in the presence of an antagonist (AID 1259383; calls by dose curve; also: top concentration of the series differs between compounds; nearly all actives have a fitted effect of over 15% in size)
Summary of the method: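 VM7Luc4E2 cells (endogenous full-length ER-alpha, 4×ERE-luciferase) were precultured 5 days in phenol red-free medium with 10% charcoal-stripped FBS, given 10.0nM ICI-182,780 (final), then treated with compounds at 15 concentrations for 22hr at 37C; luminescence read with ONE-Glo.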

[7] = qHTS assay to identify small molecule agonists or antagonists of the thyroid stimulating hormone receptor (TSHR) signaling pathway - wild type cell line counter screen (AID 1259384; calls by dose curve)
Summary of the method: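 Wild-type Hek293 cells, 800/well, 18 h at 37C, then compound with Ro20-1724 for 30 min RT. cAMP by HTRF (cAMP-d2/anti-cAMP cryptate), 1 h RT, fluorescence read. 15 concentrations, triplicates.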

[8] = biological target: Thyrotropin receptor (Homo sapiens) (UniProt P16473); experiment: qHTS assay to identify small molecule antagonists of the thyroid stimulating hormone receptor (TSHR) signaling pathway (AID 1259385; calls by dose curve; also: nearly all actives have a fitted effect of over 20% in size)
Summary of the method: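 TSHR-HEK293 cells (800/well) plated 18 h, then compounds with Ro20-1724 and TSH at 1.5 ng/mL final, 30 min at room temperature. cAMP quantified by HTRF (cAMP-d2/anti-cAMP-cryptate, 1 h); 15 concentrations in triplicate.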

[9] = qHTS assay to identify small molecule agonists of the estrogen receptor alpha (ER-alpha) signaling pathway in the presence of an antagonist - cell viability counter screen (AID 1259386);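 also: series mostly up to about 92 µM; cells exposed to compounds for 22 h at 37 °C before the viability read; nearly all actives have a fitted effect of over 30% in size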
Summary of the method: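 VM7Luc4E2 cells (endogenous full-length ER-alpha, 4×ERE-luciferase) were held 5 days in phenol red-free medium with 10% charcoal-stripped FBS, plated, then given 10.0nM ICI-182,780 and compounds at 15 concentrations for 22hr at 37C; viability read by CellTiter-Fluor fluorescence.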

[10] = biological target: Progesterone receptor (Homo sapiens) (UniProt P06401); experiment: qHTS assay to identify small molecule agonists of the progesterone receptor (PR) signaling pathway (AID 1346784; calls by dose curve; also: nearly all actives have a fitted effect of over 30% in size)
Summary of the method: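 Using charcoal-stripped serum (2%) to limit endogenous steroids, PR-UAS-bla HEK 293T cells received compounds for 16 hr at 37C after 6 hr plating; beta-lactamase FRET fluorescence was recorded following 2 hr substrate loading at room temperature.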

[11] = biological target: Progesterone receptor (Homo sapiens) (UniProt P06401); experiment: qHTS assay to identify small molecule antagonists of the progesterone receptor (PR) signaling pathway (AID 1346795; active = well fitted inhibition curve with a large enough effect in the signal ratio in the repeat runs, not every such curve was filed as active; the % refers to the signal ratio; also: potency is read from the fitted curve at half-maximal effect)
Summary of the method: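 Inhibition of R5020-induced (1 nM final) beta-lactamase reporter signal in PR-UAS-bla HEK293T cells was scored by FRET fluorescence after overnight (16 hr) compound treatment.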

[12] = qHTS assay to identify small molecule antagonists of the progesterone receptor (PR) signaling pathway - cell viability counter screen (AID 1346798); also: series mostly up to about 92 µM; nearly all actives have a fitted effect of over 50% in size
Summary of the method: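 ATP content as viability readout: CellTiter-Glo luminescence, 30 min room temperature, in PR-UAS-bla HEK293T cells after 16 hr compound/R5020 treatment at 37C and 5% CO2.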

[13] = qHTS assay to identify small molecule antagonists of the TGF-beta/Smad signaling pathway - cell viability counter screen (AID 1346824); also: nearly all actives have a fitted effect of over 50% in size
Summary of the method: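 SBE-bla HEK 293T cells, incubated overnight, then compound plus 0.25 ng/mL TGF-beta1 (stock added) for 5 hr at 37 C. Viability was read in the same wells by CellTiter-Glo luminescence after 30 min at room temperature.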

[14] = qHTS assay to identify small molecule agonists of the TGF-beta/Smad signaling pathway - cell viability counter screen (AID 1346829); also: top concentration of the series differs between compounds; nearly all actives have a fitted effect of over 45% in size
Summary of the method: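 Tox21 qHTS format: SBE-bla HEK 293T cells treated with DMSO-dissolved compounds for 5 hr; CellTiter-Glo luminescence after 30 min at room temperature.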

[15] = qHTS assay to identify small molecule agonists of the TGF-beta/Smad signaling pathway (AID 1346859; active = well fitted activation curve with a large enough effect in the signal ratio in the repeat runs, not every such curve was filed as active; the % refers to the signal ratio; also: series mostly up to about 77 µM)
Summary of the method: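 Stable Smad binding element-beta-lactamase HEK 293T cells; 5 hr compound exposure at 37 C under 5% CO2; 2 hr room-temperature substrate step; fluorescence excited at 405 nm, collected at 460 nm and 530 nm.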

[16] = biological target: Thyrotropin-releasing hormone receptor (Homo sapiens) (UniProt P34981); experiment: qHTS assay to identify small molecule antagonists of the thyrotropin-releasing hormone receptor (TRHR) signaling pathway (AID 1346877; active = well fitted inhibition curve with a large enough effect in the repeat runs, not every such curve was filed as active; also: series mostly up to about 51 µM)
Summary of the method: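 TRHR-expressing HEK293 cells were seeded, cultured 18 h at 37 °C, then loaded with calcium dye for 2 h. Compounds were pre-incubated 5 min at room temperature before 1 nM TRH (final) was added, and kinetic fluorescence was recorded for 3 min.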

[17] = biological target: Thyrotropin-releasing hormone receptor (Homo sapiens) (UniProt P34981); experiment: qHTS assay to identify small molecule agonists of the thyrotropin-releasing hormone receptor (TRHR) signaling pathway (AID 1346891; calls by dose curve; also: series mostly up to about 58 µM)
Summary of the method: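 In 1536-format, 1500 TRHR-Hek293 cells per well grew 18 h, took up calcium dye for 2 h at 37 °C, received compound, and were read kinetically; 15-point titrations, triplicates.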

[18] = biological target: Androgen receptor (Homo sapiens) (UniProt P10275); experiment: qHTS assay to identify small molecule agonists of the androgen receptor (AR) signaling pathway in the presence of an antagonist (AID 1259381; calls by dose curve; also: nearly all actives have a fitted effect of over 15% in size; also: potency is read from the fitted curve at half-maximal effect)
Summary of the method: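 MDA-kb2 human breast carcinoma cells carrying an MMTV-luciferase reporter (AR- and GR-responsive) were treated with compounds at 15 concentrations plus 3.0uM final nilutamide for 16hr at 37C without CO2; luminescence was read after ONE-Glo addition.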

[19] = qHTS assay to identify small molecule agonists of the progesterone receptor (PR) signaling pathway - cell viability counter screen (AID 1346799; calls by dose curve; also: nearly all actives have a fitted effect of over 45% in size)
Summary of the method: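 Cytotoxicity in PR-bla HEK293T cells: 16 h compound, 37C; CellTiter-Glo added post-FRET read; luminescence after 30 min RT.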

[20] = qHTS assay to identify small molecule antagonists of the sonic hedgehog signaling (Shh) pathway (AID 1259369; calls by dose curve; also: nearly all actives have a fitted effect of over 45% in size)
Summary of the method: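 NIH/3T3-derived 3T3Gli1-Luc cells with stably integrated Gli1-Luc reporter were preincubated 4hr at 37 C, then given compounds in DMSO plus Shh conditioned medium and incubated 24hr. Firefly luciferase luminescence read after 30min reagent at room temperature.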

Progesterone receptor (Homo sapiens), sequence (P06401 whole entry, looked up): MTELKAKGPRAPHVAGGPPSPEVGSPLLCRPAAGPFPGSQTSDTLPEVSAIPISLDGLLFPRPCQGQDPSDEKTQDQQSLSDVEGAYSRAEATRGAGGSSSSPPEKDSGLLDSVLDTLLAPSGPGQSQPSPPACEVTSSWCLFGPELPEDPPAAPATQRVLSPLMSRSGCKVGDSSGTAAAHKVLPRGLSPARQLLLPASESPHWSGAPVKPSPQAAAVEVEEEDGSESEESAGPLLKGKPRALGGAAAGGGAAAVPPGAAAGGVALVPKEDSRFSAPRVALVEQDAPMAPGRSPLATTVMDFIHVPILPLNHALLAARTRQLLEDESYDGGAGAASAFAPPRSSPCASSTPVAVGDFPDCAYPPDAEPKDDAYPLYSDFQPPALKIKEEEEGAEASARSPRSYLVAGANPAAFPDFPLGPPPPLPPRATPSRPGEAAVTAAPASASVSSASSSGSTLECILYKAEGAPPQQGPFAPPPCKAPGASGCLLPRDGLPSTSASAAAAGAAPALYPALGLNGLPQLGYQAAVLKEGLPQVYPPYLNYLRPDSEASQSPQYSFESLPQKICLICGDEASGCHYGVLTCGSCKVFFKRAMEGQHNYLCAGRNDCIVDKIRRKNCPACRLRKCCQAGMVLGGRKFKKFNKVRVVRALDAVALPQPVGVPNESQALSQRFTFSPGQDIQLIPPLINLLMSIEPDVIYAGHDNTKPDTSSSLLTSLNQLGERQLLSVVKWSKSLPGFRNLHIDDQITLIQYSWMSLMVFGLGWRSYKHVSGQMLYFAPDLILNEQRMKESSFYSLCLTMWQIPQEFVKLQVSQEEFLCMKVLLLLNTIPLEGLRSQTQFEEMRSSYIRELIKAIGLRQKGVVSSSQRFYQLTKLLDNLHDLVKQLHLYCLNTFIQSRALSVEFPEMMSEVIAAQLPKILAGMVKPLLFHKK
Androgen receptor (Homo sapiens), sequence (P10275 whole entry, looked up): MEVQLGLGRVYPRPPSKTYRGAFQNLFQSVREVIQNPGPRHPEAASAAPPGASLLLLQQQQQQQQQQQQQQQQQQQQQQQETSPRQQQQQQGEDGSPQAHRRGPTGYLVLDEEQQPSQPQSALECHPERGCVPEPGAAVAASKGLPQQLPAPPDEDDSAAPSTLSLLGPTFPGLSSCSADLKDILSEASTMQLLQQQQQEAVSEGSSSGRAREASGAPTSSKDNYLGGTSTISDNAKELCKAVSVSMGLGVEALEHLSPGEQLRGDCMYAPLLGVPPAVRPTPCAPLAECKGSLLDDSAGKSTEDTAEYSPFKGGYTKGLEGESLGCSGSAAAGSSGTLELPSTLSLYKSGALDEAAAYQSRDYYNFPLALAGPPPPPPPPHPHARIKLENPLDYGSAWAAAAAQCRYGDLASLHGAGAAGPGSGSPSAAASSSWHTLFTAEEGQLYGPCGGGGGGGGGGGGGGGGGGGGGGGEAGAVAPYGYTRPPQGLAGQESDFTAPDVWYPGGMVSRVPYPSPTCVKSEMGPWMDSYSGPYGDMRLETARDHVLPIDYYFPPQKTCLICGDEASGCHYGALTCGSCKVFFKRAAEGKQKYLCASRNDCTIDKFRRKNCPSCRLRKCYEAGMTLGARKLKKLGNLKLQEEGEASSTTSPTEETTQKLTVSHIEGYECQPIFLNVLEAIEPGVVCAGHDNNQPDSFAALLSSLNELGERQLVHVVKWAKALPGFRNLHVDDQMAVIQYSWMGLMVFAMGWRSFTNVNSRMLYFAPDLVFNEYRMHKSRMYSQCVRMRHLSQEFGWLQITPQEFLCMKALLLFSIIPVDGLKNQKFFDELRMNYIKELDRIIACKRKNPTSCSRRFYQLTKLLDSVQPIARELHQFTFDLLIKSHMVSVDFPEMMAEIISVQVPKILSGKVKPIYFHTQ
Thyrotropin receptor (Homo sapiens), sequence (P16473 whole entry, looked up): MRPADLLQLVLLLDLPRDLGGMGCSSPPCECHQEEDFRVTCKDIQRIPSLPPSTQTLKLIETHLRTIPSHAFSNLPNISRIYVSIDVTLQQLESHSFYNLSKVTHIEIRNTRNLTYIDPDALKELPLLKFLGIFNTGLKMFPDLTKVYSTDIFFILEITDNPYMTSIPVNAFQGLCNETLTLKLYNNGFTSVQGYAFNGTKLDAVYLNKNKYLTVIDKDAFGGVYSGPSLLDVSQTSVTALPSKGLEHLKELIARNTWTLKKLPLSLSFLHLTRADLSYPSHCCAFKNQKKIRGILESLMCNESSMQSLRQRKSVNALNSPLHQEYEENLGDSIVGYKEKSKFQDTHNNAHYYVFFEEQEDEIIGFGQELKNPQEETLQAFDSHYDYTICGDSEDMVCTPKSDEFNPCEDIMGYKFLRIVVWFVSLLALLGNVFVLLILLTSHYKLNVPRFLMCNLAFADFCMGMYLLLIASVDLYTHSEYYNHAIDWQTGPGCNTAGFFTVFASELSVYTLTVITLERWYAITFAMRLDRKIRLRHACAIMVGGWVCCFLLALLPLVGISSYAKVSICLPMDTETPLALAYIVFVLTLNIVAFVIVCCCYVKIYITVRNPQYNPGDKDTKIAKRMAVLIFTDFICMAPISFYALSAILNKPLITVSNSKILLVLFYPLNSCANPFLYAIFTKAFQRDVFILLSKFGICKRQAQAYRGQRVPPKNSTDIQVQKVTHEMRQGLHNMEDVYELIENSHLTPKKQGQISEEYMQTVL
Thyrotropin-releasing hormone receptor (Homo sapiens), sequence (P34981 whole entry, looked up): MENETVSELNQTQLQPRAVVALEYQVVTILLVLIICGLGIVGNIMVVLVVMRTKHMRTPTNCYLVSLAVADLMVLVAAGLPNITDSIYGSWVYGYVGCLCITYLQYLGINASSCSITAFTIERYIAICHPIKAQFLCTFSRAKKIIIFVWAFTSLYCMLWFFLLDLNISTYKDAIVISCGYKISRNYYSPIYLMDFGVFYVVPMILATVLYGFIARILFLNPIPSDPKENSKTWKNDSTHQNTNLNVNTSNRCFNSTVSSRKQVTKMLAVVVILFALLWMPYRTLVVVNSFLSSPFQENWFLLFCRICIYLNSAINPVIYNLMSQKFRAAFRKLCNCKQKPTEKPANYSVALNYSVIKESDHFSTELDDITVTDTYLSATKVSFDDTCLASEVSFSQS
Estrogen receptor (Homo sapiens), sequence (P03372 whole entry, looked up): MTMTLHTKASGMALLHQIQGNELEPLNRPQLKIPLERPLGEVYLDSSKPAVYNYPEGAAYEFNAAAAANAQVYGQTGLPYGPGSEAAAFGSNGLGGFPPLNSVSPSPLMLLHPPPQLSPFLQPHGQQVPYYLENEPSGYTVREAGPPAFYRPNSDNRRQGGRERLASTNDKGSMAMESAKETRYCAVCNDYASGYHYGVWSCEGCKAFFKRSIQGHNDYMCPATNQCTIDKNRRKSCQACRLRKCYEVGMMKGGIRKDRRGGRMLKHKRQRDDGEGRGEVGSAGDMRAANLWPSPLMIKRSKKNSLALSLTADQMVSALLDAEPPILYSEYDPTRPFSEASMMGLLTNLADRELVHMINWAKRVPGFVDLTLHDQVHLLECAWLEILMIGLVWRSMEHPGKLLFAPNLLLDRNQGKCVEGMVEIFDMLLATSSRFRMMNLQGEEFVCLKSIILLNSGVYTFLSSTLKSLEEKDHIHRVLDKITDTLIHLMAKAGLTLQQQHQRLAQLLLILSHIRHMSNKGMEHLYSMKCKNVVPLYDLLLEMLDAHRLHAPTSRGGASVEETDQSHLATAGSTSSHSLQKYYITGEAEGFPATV
Estrogen receptor beta (Homo sapiens), sequence (Q92731 whole entry, looked up): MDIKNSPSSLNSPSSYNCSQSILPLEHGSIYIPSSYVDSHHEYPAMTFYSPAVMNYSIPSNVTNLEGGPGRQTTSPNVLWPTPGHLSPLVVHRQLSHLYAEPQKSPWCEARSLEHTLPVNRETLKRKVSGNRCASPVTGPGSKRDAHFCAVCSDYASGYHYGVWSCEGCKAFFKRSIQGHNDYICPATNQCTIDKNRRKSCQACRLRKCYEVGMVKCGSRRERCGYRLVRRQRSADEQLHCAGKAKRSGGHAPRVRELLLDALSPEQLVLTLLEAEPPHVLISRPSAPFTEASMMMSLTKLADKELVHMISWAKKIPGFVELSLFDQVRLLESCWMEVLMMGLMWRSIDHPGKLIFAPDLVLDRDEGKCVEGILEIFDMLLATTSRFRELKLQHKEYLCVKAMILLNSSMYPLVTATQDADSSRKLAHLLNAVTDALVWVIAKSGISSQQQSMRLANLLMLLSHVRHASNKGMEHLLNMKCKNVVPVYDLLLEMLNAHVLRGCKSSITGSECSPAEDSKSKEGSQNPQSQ

CCC(=O)OC(C)(C)C1CC=C(C)CC1 (centres undefined)
Potency [1]: inactive | Potency [2]: inactive | Potency [3]: inactive | Potency [4]: inactive | Potency [5]: inactive | Potency [6]: inactive | Potency [7]: inactive | Potency [8]: inactive | Potency [9]: inactive | outcome [10]: inactive | Potency [11]: inactive | Potency [12]: inactive | Potency [13]: inactive | Potency [14]: inactive | outcome [15]: inactive

CCOC(=O)C1=C(C)NC(C)=C(C(=O)OC)C1c1cccc([N+](=O)[O-])c1 (centres undefined)
Potency [2]: inactive | Potency [3]: inactive | Potency [4]: inactive | Potency [5]: inactive | Potency [6]: inactive | Potency [7]: inactive | Potency [9]: inactive | outcome [10]: inactive | Potency [13]: inactive | Potency [14]: inactive | outcome [15]: inactive | outcome [16]: inactive | Potency [17]: inactive

CCCCOc1ccc(CC(=O)NO)cc1
Potency [1]: inactive | Potency [3]: inactive | Potency [4]: 9.44 µM (active) | Potency [7]: inactive | outcome [10]: inactive | Potency [13]: inactive | Potency [14]: inactive | outcome [15]: inactive

CC[C@]12CCCN3CCc4c(n(c5ccccc45)C(=O)C1)[C@@H]32
Potency [1]: inactive | Potency [2]: inactive | Potency [18]: 29.8 µM (active) | Potency [7]: inactive | Potency [8]: inactive | Potency [9]: inactive | outcome [10]: inactive | Potency [11]: 13.3 µM (active) | Potency [19]: inactive | Potency [13]: inactive | Potency [14]: inactive

COc1cc(C(C)(C)C)c(O)c(C(C)(C)C)c1
Potency [20]: inactive | Potency [4]: inactive | Potency [5]: inactive | Potency [7]: inactive | Potency [8]: inactive | Potency [9]: inactive | outcome [10]: inactive | Potency [11]: inactive | Potency [12]: inactive | Potency [19]: inactive | Potency [13]: inactive | Potency [14]: inactive | outcome [15]: inactive | outcome [16]: inactive | Potency [17]: inactive

O=C(CCN1CCN2CCCC2C1)N1c2ccccc2Sc2ccc(Cl)cc21 (centres undefined)
activation [1]: -2.5% [at 19 µM] | activity, negative = inhibition [2]: -12.6% [at 19 µM] | activity change, negative = cytotoxicity [3]: -7.38% [at 19 µM] | activity change, negative = cytotoxicity [4]: -14.2% [at 19 µM] | activation [18]: -1.48% [at 19 µM] | activity change, negative = cytotoxicity [5]: -9.75% [at 19 µM] | activation [6]: -1.43% [at 19 µM] | cAMP activity change [7]: -1.23% [at 18.9 µM, stronger effect = higher value] | activation [10]: -2.53% [at 19 µM] | activity change, negative = inhibition [11]: -10.4% [at 18.9 µM] | activity change, negative = cytotoxicity [12]: -27.7% [at 18.9 µM] | activity change, negative = cytotoxicity [19]: -27.9% [at 19 µM] | viability change, negative = cytotoxic [13]: 0.3% [at 15.8 µM] | activity change, negative = cytotoxicity [14]: -3.72% [at 15.8 µM] | activation [15]: -2.07% [at 15.8 µM]

O=C(Cl)c1ccc([N+](=O)[O-])cc1
Potency [1]: inactive | Potency [2]: inactive | Potency [4]: inactive | Potency [18]: inactive | Potency [5]: inactive | Potency [6]: inactive | Potency [7]: inactive | Potency [8]: inactive | Potency [19]: inactive | Potency [13]: inactive | Potency [14]: inactive | outcome [15]: inactive | outcome [16]: inactive | Potency [17]: inactive

CC(O)C1CCCCC1 (centres undefined)
Potency [2]: inactive | Potency [3]: inactive | Potency [4]: inactive | Potency [5]: inactive | Potency [9]: inactive | outcome [10]: inactive | Potency [12]: inactive | Potency [19]: inactive | Potency [13]: inactive | Potency [14]: inactive | outcome [15]: inactive | outcome [16]: inactive | Potency [17]: inactive

Reference: PubChem BioAssay (Tox21)
